Measured values from publication PMC7862700, “An all-to-all approach to the identification of sequence-specific readers for epigenetic DNA modifications on cytosine”.

Tests used:
Assay in all cases: DAPPL (digital affinity profiling via proximity ligation, sequencing); 10 mM Tris-HCl pH 7.5, 50 mM NaCl, 1 mM DTT, 4% glycerol, room temperature, 30 min; GST-TFs on glutathione beads, 16-mer random dsDNA library, 0.1% formaldehyde crosslink after washing; high values mean tight binding
Details in all cases: protein: recombinant; tags: N-terminal GST; dsDNA, one strand shown
FLI1 = molecular target: T1, FLI1 (Homo sapiens, UniProt Q01543 1-452)
T1 sequence: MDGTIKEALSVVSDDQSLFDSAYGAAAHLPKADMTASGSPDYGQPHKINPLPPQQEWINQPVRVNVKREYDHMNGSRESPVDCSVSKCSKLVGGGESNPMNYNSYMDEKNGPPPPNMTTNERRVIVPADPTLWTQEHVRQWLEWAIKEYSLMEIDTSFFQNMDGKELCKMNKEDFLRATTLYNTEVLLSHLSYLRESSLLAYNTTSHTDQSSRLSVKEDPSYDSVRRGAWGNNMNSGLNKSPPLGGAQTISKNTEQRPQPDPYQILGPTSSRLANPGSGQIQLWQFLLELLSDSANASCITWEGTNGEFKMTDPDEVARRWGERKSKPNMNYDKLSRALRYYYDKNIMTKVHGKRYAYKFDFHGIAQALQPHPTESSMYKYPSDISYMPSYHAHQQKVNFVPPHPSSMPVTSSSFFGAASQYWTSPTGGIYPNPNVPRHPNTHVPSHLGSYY
Procedure, shortened: (§1)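 Pools were built from human transcription factors expressed in yeast as GST fusions, captured on glutathione beads and DNA-barcoded, along with a tag-only sample. Incubation with 200 nmole of a 16-mer random double-stranded DNA library lasted 30 min at room temperature in Tris/NaCl/DTT/glycerol buffer, and was followed by washing, 0.1% formaldehyde crosslinking, proximity ligation, PCR amplification and Illumina NextSeq500 sequencing. Binding signal is the quotient of each hexamer's read frequency for a factor and its frequency for the tag-only sample.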

ELK1 = molecular target: T2, ELK1 (Homo sapiens, UniProt P19419 1-428)
T2 sequence: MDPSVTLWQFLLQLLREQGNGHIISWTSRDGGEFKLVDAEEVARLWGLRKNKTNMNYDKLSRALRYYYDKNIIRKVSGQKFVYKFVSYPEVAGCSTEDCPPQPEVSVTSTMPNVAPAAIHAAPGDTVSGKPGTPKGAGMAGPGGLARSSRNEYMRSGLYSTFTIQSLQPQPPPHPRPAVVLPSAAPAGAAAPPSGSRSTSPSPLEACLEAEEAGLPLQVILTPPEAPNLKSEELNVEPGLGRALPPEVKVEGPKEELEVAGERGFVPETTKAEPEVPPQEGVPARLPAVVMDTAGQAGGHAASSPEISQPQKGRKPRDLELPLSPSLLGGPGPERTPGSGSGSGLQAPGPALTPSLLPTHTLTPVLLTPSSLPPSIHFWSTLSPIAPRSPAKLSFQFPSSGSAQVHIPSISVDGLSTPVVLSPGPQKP
Procedure, shortened: as §1

ERG = molecular target: T3, ERG (Homo sapiens, UniProt P11308 1-479)
T3 sequence: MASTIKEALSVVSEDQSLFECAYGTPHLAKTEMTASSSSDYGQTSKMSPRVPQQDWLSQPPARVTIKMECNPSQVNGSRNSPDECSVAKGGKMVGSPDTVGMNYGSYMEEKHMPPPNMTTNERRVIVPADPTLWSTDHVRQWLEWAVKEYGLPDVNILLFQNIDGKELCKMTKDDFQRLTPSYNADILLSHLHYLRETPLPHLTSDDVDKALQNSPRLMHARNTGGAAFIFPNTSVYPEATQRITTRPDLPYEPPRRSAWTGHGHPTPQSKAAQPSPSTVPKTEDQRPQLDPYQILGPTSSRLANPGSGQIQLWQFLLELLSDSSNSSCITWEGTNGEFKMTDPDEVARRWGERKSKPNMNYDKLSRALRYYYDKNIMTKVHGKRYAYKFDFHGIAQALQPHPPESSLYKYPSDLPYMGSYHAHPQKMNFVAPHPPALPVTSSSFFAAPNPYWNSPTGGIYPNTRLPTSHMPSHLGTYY
Procedure, shortened: as §1

ELF1 = ELF1 (Homo sapiens, UniProt P32519 1-619)
Procedure, shortened: as §1

EHF = molecular target: T4, EHF (Homo sapiens, UniProt Q9NZC4 1-300)
T4 sequence: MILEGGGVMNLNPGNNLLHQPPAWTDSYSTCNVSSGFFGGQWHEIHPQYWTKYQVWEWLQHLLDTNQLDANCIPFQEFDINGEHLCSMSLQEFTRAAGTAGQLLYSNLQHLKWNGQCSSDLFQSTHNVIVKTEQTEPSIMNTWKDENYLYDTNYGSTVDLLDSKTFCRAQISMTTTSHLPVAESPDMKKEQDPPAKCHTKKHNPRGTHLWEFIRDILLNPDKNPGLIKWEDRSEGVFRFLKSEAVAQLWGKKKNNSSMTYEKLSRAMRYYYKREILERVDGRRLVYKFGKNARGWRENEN
Procedure, shortened: as §1

SPIB = SPIB (Homo sapiens, UniProt Q01892 1-262)
Procedure, shortened: as §1

FEV = molecular target: T5, FEV (Homo sapiens, UniProt Q99581 1-238)
T5 sequence: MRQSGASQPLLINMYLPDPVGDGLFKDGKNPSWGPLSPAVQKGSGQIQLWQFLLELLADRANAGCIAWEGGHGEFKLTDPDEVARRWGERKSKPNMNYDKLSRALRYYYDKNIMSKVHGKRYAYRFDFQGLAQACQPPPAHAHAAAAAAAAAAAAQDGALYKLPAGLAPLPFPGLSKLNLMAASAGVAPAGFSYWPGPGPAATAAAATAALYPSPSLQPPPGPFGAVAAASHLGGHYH
Procedure, shortened: as §1

ETV5 = ETV5 (Homo sapiens, UniProt P41161 1-510)
Procedure, shortened: as §1

ELF4 = ELF4 (Homo sapiens, UniProt Q99607 1-663)
Procedure, shortened: as §1

ETV2 = molecular target: T6, ETV2 (Homo sapiens, UniProt O00321 1-342)
T6 sequence: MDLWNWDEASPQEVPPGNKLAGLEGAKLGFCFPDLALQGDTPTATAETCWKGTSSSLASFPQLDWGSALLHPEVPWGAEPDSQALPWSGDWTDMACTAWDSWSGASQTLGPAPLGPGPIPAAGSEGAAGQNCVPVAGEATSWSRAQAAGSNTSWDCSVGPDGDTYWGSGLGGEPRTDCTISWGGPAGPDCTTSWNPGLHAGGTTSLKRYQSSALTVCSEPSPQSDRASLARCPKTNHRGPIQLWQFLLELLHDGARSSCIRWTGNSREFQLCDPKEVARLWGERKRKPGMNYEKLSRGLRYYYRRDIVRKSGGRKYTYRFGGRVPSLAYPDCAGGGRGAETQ
Procedure, shortened: as §1

ELF3 = molecular target: T7, ELF3 (Homo sapiens, UniProt P78545 1-371)
T7 sequence: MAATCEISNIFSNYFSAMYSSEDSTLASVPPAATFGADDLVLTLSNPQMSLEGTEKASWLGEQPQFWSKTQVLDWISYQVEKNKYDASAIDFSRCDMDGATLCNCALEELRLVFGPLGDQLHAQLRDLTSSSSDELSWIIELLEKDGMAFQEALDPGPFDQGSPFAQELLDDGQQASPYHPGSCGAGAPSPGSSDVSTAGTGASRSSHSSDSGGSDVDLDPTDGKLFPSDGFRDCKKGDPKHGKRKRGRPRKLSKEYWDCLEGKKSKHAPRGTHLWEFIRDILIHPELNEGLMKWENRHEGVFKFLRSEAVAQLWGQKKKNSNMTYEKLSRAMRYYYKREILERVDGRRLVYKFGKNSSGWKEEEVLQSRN
Procedure, shortened: as §1

ETV1 = ETV1 (Homo sapiens, UniProt P50549 1-477)
Procedure, shortened: as §1

ERF = molecular target: T8, ERF (Homo sapiens, UniProt P50548 1-548)
T8 sequence: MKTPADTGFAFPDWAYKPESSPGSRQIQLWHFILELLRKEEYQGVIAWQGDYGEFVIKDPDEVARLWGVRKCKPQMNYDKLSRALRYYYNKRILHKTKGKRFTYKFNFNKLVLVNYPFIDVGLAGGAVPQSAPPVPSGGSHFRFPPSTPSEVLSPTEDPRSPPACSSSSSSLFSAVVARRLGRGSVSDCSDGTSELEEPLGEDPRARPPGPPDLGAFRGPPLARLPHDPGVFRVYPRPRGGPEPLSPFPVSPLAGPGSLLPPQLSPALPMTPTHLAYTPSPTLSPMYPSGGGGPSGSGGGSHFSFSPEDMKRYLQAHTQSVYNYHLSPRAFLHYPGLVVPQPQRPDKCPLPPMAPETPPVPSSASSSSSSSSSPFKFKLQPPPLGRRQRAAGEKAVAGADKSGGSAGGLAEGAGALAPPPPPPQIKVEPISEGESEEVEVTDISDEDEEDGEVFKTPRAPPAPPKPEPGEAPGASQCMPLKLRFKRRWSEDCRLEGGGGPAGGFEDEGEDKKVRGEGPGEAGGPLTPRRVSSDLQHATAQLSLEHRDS
Procedure, shortened: as §1

ETV3L = molecular target: T9, ETV3L (Homo sapiens, UniProt Q6ZN32 1-361)
T9 sequence: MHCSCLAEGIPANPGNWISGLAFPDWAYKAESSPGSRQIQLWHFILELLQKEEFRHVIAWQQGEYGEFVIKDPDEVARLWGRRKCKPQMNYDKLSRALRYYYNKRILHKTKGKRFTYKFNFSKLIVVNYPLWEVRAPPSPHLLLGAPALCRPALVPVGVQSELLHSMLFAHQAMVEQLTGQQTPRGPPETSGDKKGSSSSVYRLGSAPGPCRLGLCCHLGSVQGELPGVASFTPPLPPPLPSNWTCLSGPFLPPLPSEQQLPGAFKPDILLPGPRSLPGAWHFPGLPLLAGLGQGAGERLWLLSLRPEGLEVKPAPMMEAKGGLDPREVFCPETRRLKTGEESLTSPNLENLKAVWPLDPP
Procedure, shortened: as §1

ETS2 = molecular target: T10, ETS2 (Homo sapiens, UniProt P15036 1-469)
T10 sequence: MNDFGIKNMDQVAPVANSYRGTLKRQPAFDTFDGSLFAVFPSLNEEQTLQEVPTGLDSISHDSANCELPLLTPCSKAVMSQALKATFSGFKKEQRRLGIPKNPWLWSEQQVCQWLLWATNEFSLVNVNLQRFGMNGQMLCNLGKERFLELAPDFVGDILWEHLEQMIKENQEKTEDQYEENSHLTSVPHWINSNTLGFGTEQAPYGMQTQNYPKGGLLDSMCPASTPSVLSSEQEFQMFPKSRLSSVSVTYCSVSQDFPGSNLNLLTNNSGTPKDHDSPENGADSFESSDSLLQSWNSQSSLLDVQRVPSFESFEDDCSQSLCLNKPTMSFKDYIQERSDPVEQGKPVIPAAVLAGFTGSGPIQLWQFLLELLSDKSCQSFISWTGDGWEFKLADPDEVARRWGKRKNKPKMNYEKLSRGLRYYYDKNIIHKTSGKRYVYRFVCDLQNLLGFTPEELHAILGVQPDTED
Procedure, shortened: as §1

ETV7 = molecular target: T11, ETV7 (Homo sapiens, UniProt Q9Y603 1-341)
T11 sequence: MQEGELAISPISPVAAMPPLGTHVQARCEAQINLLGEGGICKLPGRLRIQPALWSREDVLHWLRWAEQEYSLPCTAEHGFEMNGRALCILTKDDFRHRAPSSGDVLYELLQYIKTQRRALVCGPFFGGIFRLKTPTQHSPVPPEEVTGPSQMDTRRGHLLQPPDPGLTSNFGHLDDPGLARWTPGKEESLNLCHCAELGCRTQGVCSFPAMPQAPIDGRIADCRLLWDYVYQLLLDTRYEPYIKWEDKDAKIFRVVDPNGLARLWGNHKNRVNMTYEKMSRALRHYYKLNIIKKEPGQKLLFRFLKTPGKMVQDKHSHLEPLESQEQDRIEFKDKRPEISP
Procedure, shortened: as §1

ETV3 = molecular target: T12, ETV3 (Homo sapiens, UniProt P41162-2 1-143)
T12 sequence: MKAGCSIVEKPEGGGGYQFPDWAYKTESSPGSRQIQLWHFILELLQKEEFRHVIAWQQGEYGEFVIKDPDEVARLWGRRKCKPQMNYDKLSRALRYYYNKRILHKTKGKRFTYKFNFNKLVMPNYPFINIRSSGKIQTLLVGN
Procedure, shortened: as §1

ETV6 = ETV6 (Homo sapiens, UniProt P41212 1-452)
Procedure, shortened: as §1

SPI1 = SPI1 (Homo sapiens, UniProt P17947 1-270)
Procedure, shortened: as §1

Sequence of ETV6 (P41212 whole entry): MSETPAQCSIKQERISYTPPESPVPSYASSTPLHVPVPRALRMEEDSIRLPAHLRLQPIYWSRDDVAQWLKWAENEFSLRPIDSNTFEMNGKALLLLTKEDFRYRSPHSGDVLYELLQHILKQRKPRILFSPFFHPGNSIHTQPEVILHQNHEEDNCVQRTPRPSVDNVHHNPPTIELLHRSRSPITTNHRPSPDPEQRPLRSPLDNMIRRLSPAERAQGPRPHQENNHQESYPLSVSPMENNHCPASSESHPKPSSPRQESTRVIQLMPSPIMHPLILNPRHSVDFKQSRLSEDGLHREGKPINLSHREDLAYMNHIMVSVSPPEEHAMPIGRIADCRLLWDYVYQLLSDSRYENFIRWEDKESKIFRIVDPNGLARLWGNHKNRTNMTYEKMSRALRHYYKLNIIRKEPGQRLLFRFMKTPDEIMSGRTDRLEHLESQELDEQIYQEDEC
Sequence of ETV1 (P50549 whole entry): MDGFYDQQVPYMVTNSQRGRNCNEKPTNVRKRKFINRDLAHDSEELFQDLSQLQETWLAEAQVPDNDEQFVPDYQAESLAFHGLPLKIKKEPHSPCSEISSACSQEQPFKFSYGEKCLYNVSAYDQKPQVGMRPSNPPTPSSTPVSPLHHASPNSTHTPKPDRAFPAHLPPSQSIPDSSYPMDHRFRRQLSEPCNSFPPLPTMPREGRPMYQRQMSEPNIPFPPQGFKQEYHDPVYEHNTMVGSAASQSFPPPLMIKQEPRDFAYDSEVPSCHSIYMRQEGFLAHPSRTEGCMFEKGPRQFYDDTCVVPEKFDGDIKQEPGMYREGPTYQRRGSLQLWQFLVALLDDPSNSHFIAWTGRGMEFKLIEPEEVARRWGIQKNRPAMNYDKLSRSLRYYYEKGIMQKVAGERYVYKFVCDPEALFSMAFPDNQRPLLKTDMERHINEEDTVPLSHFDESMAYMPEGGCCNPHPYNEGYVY
Sequence of ELF4 (Q99607 whole entry): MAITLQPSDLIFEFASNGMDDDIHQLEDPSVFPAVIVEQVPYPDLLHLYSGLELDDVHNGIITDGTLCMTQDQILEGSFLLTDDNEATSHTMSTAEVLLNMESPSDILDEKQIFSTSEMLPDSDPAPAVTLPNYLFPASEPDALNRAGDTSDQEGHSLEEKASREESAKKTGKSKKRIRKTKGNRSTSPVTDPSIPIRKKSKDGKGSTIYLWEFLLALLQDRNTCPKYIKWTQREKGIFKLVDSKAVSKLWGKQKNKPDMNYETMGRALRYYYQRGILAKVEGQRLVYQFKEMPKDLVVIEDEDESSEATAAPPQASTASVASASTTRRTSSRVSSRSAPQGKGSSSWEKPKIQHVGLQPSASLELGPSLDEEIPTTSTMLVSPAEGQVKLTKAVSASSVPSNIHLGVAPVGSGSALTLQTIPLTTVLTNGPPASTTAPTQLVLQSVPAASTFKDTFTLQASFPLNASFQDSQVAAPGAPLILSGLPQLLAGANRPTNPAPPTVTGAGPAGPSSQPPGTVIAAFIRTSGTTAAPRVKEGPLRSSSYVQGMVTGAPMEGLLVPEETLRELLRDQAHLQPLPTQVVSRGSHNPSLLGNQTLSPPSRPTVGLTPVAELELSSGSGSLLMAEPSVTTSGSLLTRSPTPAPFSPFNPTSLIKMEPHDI
Sequence of SPIB (Q01892 whole entry): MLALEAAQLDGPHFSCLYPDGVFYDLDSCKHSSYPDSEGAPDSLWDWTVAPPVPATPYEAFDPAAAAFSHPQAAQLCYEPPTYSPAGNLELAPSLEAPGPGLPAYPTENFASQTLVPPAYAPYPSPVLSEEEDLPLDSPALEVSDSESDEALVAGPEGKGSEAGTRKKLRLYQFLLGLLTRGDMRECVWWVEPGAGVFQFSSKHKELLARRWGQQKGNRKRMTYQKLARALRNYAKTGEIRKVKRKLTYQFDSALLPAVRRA
Sequence of ETV5 (P41161 whole entry): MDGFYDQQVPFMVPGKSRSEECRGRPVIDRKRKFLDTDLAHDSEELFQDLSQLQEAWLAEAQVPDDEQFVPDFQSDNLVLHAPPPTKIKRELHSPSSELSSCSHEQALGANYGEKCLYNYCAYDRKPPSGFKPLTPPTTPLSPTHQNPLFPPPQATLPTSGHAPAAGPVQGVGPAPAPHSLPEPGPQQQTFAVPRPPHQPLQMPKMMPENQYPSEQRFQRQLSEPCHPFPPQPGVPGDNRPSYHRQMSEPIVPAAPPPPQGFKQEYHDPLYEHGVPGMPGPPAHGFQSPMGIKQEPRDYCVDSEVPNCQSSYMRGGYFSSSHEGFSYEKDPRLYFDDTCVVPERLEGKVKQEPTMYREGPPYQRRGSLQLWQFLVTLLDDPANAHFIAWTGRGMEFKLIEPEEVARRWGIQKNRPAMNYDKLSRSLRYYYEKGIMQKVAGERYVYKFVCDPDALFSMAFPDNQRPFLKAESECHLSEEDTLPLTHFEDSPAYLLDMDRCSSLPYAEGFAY
Sequence of ELF1 (P32519 whole entry): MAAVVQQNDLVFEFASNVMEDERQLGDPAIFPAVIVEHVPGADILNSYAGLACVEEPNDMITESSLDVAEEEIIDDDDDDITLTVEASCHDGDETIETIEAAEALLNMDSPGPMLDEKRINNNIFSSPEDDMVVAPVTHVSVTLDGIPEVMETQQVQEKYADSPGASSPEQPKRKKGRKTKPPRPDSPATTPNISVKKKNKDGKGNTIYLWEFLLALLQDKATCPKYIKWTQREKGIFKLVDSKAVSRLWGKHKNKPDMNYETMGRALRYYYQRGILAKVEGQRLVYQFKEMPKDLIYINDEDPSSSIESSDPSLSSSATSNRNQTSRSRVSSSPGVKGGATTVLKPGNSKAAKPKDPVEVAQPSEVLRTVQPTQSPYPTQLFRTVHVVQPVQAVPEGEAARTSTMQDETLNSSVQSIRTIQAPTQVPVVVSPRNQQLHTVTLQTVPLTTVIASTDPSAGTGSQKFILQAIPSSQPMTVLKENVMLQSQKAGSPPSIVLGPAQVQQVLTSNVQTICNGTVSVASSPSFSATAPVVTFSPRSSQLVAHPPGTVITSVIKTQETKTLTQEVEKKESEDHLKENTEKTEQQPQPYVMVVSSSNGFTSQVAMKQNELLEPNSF

## TAACCG
FLI1
  binding signal: 1.06 fold enrichment (6-mer frequency, TF over GST control)
ELK1
  binding signal: 1.05 fold enrichment (6-mer frequency, TF over GST control)
ERG
  binding signal: 1.06 fold enrichment (6-mer frequency, TF over GST control)
ELF1
  binding signal: 1.1 fold enrichment (6-mer frequency, TF over GST control)
EHF
  binding signal: 1.06 fold enrichment (6-mer frequency, TF over GST control)
SPIB
  binding signal: 1.18 fold enrichment (6-mer frequency, TF over GST control)
FEV
  binding signal: 1.25 fold enrichment (6-mer frequency, TF over GST control)
ETV5
  binding signal: 1.07 fold enrichment (6-mer frequency, TF over GST control)
ELF4
  binding signal: 1.06 fold enrichment (6-mer frequency, TF over GST control)
ETV2
  binding signal: 1.2 fold enrichment (6-mer frequency, TF over GST control)
ELF3
  binding signal: 1.04 fold enrichment (6-mer frequency, TF over GST control)
ETV1
  binding signal: 1.09 fold enrichment (6-mer frequency, TF over GST control)
ERF
  binding signal: 1.12 fold enrichment (6-mer frequency, TF over GST control)
ETV3L
  binding signal: 1.08 fold enrichment (6-mer frequency, TF over GST control)
ETS2
  binding signal: 1.07 fold enrichment (6-mer frequency, TF over GST control)
ETV7
  binding signal: 1.02 fold enrichment (6-mer frequency, TF over GST control)
ETV3
  binding signal: 1.09 fold enrichment (6-mer frequency, TF over GST control)
ETV6
  binding signal: 1.08 fold enrichment (6-mer frequency, TF over GST control)

## AGGAAC
FLI1
  binding signal: 1.03 fold enrichment (6-mer frequency, TF over GST control)
ELK1
  binding signal: 1.08 fold enrichment (6-mer frequency, TF over GST control)
ERG
  binding signal: 1.05 fold enrichment (6-mer frequency, TF over GST control)
EHF
  binding signal: 1.06 fold enrichment (6-mer frequency, TF over GST control)
SPI1
  binding signal: 1.45 fold enrichment (6-mer frequency, TF over GST control)
SPIB
  binding signal: 1.11 fold enrichment (6-mer frequency, TF over GST control)
ETV5
  binding signal: 1.1 fold enrichment (6-mer frequency, TF over GST control)
ELF4
  binding signal: 1 fold enrichment (6-mer frequency, TF over GST control)
ETV2
  binding signal: 1.15 fold enrichment (6-mer frequency, TF over GST control)
ELF3
  binding signal: 1.04 fold enrichment (6-mer frequency, TF over GST control)
ETV1
  binding signal: 1.04 fold enrichment (6-mer frequency, TF over GST control)
ETS2
  binding signal: 1.08 fold enrichment (6-mer frequency, TF over GST control)
ETV3
  binding signal: 1.05 fold enrichment (6-mer frequency, TF over GST control)
ETV6
  binding signal: 1.04 fold enrichment (6-mer frequency, TF over GST control)
